The list is not random: actives were taken first. Their share in the collection is about 5.2%.
Calb biofilm kill = kills Candida albicans biofilms; hit rate 0.14% among 85,000; C. albicans biofilm + clotrimazole, Alamar Blue; inhibition, % at 6 µM; AID 834;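 active means inhibition above 20%; inactive means inhibition below 20%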;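 further: preformed 24 hr biofilms exposed to compound for 48 hr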
PostGolgi yeast = growth inhibition of a yeast mutant, post-Golgi transport screen | post-Golgi transport phenotypic cell assay | inhibition, % at 10 µM | hit rate 0.9% among 98,000 | AID 739;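 further: yeast cells grown in 1536-well plates; yeast grown about 18 h at 30C before absorbance read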
PostGolgi ctrl = inhibits growth of the yeast control strain | efflux-deficient yeast background strain, growth absorbance A615, 16 h | inhibition, % at 10 µM | hit rate 5% among 98,000 | AID 738
EphB4 antag = EphB4-ephrin-B2 interaction antagonism. EphB4 LBD / TNYL-RAW-Alexa532 peptide, fluorescence polarization. hit rate 0.15% among 97,000. inhibition, % at 7 µM. P54760;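 active means inhibition above the screen-wide mean inhibition plus 3 SD, cut at about 15% in these data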
Target sequence (P54760 whole entry, looked up, the tested form may be a part): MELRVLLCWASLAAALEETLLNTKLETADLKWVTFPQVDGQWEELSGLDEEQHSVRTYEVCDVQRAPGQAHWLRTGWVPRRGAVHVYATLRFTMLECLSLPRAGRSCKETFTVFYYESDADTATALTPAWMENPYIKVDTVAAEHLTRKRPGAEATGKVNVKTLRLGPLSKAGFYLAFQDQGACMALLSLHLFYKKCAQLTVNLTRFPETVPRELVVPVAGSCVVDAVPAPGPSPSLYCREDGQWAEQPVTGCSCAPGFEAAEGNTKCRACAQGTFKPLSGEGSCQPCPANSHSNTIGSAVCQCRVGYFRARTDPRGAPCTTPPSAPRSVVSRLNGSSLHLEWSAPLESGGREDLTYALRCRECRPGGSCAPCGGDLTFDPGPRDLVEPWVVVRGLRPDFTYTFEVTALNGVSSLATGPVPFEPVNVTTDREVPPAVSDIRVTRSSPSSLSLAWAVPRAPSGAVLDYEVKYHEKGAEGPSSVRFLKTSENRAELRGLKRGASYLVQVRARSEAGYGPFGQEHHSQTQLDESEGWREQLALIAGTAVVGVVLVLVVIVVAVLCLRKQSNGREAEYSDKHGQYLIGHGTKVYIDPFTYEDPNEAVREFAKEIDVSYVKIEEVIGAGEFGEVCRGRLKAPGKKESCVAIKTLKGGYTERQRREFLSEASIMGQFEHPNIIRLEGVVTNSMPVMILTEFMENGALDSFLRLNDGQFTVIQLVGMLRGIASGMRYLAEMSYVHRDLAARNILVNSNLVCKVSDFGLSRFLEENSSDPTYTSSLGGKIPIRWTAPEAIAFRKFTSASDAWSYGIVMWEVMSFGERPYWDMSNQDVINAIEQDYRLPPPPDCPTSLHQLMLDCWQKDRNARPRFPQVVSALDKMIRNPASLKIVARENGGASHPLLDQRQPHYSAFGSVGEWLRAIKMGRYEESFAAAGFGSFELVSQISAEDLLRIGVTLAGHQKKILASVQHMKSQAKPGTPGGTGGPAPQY
Hits are given with their value; 0 = inactive; - = no result shown. Unless noted, no stated cut-off is given here; in the data, active means inhibition above about 30%; inactive means the rest.

SMILES	Calb biofilm kill	PostGolgi yeast	PostGolgi ctrl	EphB4 antag
CCCCC(=O)Nc1ccc(C(=O)N2CCC(C(=O)OCC)CC2)cc1	0	0	0	0
CN1C(=O)NC(c2ccccc2)C2=C1CN(c1ccc3ccccc3c1)C2=O (stereo not drawn)	-	0	0	0
N#Cc1c(NC(=O)c2ccc(Cn3cc(Br)cn3)o2)sc2c1CCCCC2	0	0	35.0	0
O/C(=C\Sc1nnc(Cc2ccccc2)o1)c1ccc(F)cc1	-	0	0	0
Cc1ccc(NC(=O)CS(=O)CC(=O)NC(C)CCc2ccco2)cc1Cl (stereo not drawn)	0	0	46.6	0
O=C(O)c1nn(-c2ccccc2)nc1-c1nn(-c2ccccc2)nc1C(=O)O	0	0	0	0
Cc1cc(C(=O)N/N=C/c2cc(Br)ccc2OC(=O)c2ccccc2)n[nH]1	-	0	0	0
Cc1ccc(S(=O)(=O)N2CCCC2)cc1S(=O)(=O)N1CCCC1	0	0	0	0
O=[N+]([O-])c1ccc(NC(=S)NCCc2ccc(Cl)cc2)cc1	-	106	92	0
Cc1ccc(S(=O)(=O)N(C)Cc2ccc(-c3nnc4n3CCC4)cc2)cc1	0	0	32.8	0
Cc1c(N=Cc2c(O)n(C3CCCCC3)c(=O)[nH]c2=O)c(=O)n(-c2ccccc2)n1C	0	0	0	0
CCOC(=O)c1cc(C(O)(C(F)(F)F)C(F)(F)F)c(/N=C/N(C)C)o1	0	0	0	0
O=S(=O)(CC(O)COc1ccccc1Cl)c1ccccc1 (stereo not drawn)	-	0	0	0
O=C(COc1ccc(Cl)cc1Cl)NCCC1=CCCCC1	-	0	48	0
CC1(C)CC(NCc2ccc3c(c2)OCO3)CCO1 (stereo not drawn)	0	0	0	0
C/C(N)=C(/C#N)C(=O)COC(=O)C1CCC(C(C)(C)C)CC1 (stereo not drawn)	0	0	0	0
Cc1ccc(S(=O)(=O)N[C@H](C(=O)OCn2nnc3ccccc3c2=O)C(C)C)cc1	0	0	34.9	0
CCn1c(SCc2ccc(C#N)cc2)nnc1-c1ccc(S(=O)(=O)N2CCCCC2)cc1	0	0	43	0
O=C(CN1C2CCCC1CC(NC(=O)c1ccccc1)C2)Nc1nccs1 (stereo not drawn)	0	-	-	0
CCC(=O)NC(=S)Nc1cccc(Cl)c1N1CCCCC1	-	0	44.8	0
Cc1nn(Cc2ccccc2Cl)c(C)c1NC(=O)NC12CC3CC(CC(C3)C1)C2	-	0	35	0
COc1cc(S(=O)(=O)N(Cc2ccccn2)Cc2ccccc2Cl)ccc1-n1cnnn1	0	-	-	0
COC(=O)c1ccc(NC(=O)CN2CCN(c3ccc(Cl)cc3)CC2)cc1	0	44	0	-
CC(=O)c1c(C)[nH]c(C(=O)N2c3ccccc3CC2C)c1C (stereo not drawn)	27	0	0	0
O=C(NC(=S)N1CCCCC1)C12CC3CC(CC(C3)C1)C2	-	0	33.3	0
SMILES	Calb biofilm kill	PostGolgi yeast	PostGolgi ctrl	EphB4 antag
Cc1cc(NC(=O)CCC(=O)N(c2ccccc2)C2(C(=O)NC3CCCCC3)CCCC2)no1	0	0	0	0
N/C(=N\c1nc2c(c(=O)[nH]1)CCC2)Nc1ccccc1C(F)(F)F	-	0	0	0
CC(=O)c1c(C)[nH]c(C(=O)COc2ccc(C#N)cc2)c1C	0	0	32	0
C/C(Nc1ccccc1)=C(/C#N)C(N)=O	0	0	0	0
Cc1c2c(n3c(nc4ccccc43)c1C#N)N(Cc1ccccn1)CC2	0	-	-	-
O=C(CN1CCCN(S(=O)(=O)c2ccc(Br)s2)CC1)Nc1ccc(Cl)cc1	0	0	65	0
COc1ccc(CCN2C(=S)NC3CC2(C)Oc2ccc([N+](=O)[O-])cc23)cc1OC (stereo not drawn)	0	0	0	0
COc1ccc(NC(=O)N(Cc2cc3cc(OC)ccc3[nH]c2=O)CC2CCCO2)cc1 (stereo not drawn)	0	0	36	0
CC(C)c1ccc(-c2nn(-c3ccccc3)cc2C2C(C#N)=C(N)OC3=C2C(=O)CC(C)(C)C3)cc1 (stereo not drawn)	-	0	0	0
COc1ccccc1-c1cc(C(=O)N2CCc3ccccc3C2)c2ccccc2n1	-	0	52.5	0
CCCCC(=O)Nc1nc2ccc3nc(C)sc3c2s1	0	0	45	0
Cc1ccc2nc(CSc3nnc(Cc4cccs4)n3C3CCCCC3)cc(=O)n2c1	0	0	39	0
CCOc1ccc(C2OC(=O)Cc3cc(OC)c(OC)cc32)cc1 (stereo not drawn)	-	0	0	0
O=C(Nc1ccc(Cl)cc1C(=O)Nc1ccc(Br)cn1)c1ccco1	0	0	52.4	0
CCOc1cc(C=O)c(Br)cc1OC1CCCC1	0	0	0	0
Cc1nn(C(C)(C)C)c(OC(=O)c2ccco2)c1Sc1ccccc1	0	0	36	0
Cn1c(C(=O)N2CCN(c3ccc(F)cc3)CC2)cc2c(=O)n(C)c3ccccc3c21	0	-	-	-
CCn1cc(SCC(=O)NCc2ccc3c(c2)OCO3)c2ccccc21	0	0	35.9	-
O=C(OCCN1CCCCC1)c1ccccc1Cl	0	0	0	0
C=CCn1c(SCc2nc3ccccc3nc2C)nnc1-c1ccoc1C	0	0	0	0
CCCc1cc(N2CCCC2)n2nc(C)c(-c3ccccc3)c2n1	0	0	0	0
COCCn1c(SCC(=O)Nc2cc(C)cc(C)c2)nnc1C(C)C	0	0	30	0
O=C(Nc1cccc(F)c1)N1CC=C(c2ccc(Cl)cc2)CC1	0	0	41	0
COc1ccc(C(=O)c2ccc(OC)c(OC)c2)cc1OC	0	0	0	0
O=S(=O)(Nc1nc2ccccc2s1)c1ccc(Br)s1	0	0	33.0	0
SMILES	Calb biofilm kill	PostGolgi yeast	PostGolgi ctrl	EphB4 antag
CC(=O)Nc1nc(SCCCc2ccccc2)n[nH]1	0	0	0	0
COc1ccc(Cl)cc1NC(=O)c1ccco1	0	0	0	0
COc1cc(NC(=O)c2cccs2)c(C(=O)OCC(=O)NC(C)c2ccccc2)cc1OC (stereo not drawn)	-	0	30	0
OCc1nc2ccccc2n1CCCOc1ccc(Br)cc1	0	0	45	0
CCN(CC)S(=O)(=O)c1cccc(C(=O)N2CC(O)CC2C(=O)OC)c1 (stereo not drawn)	0	0	0	0
Cc1cc(SCC(=O)N2CCC(c3noc4ccc(F)cc34)CC2)nc2ccccc12	0	0	34	0
O=S(=O)(NCC1CCCO1)c1ccc(Br)s1 (stereo not drawn)	0	0	0	0
CN(C)CCNc1oc(-c2ccccc2F)nc1C#N	0	0	0	0
COc1cccc(-c2cc(C(=O)NCCCn3ccnc3)no2)c1	0	0	0	0
COc1ccc(S(=O)(=O)Nc2cc(C(=O)NCCC(C)C)ccc2N2CCOCC2)cc1	0	0	0	0
O=C(c1cc(-c2ccccc2)nc2ccccc12)N1CCOCC1	0	0	0	0
CCn1c(CCC(=O)Nc2nc3c(s2)CCCC3)nc2cc(S(=O)(=O)N(C)C)ccc21	0	0	33.0	0
CCc1cc2c(=O)n(Cc3ccco3)c(SCC(=O)N3CCCc4ccccc43)nc2s1	0	0	0	0
Cc1ccc(-n2c(Cc3cccn3C)nnc2SCC(=O)NCc2ccc3c(c2)OCO3)cc1	0	0	32.5	0
Cc1cccc(NC(=S)N/N=C/c2ccc([N+](=O)[O-])s2)c1	-	44	96	0
Cn1c(=O)c(Cc2ccccc2)c(O)c2ccccc21	0	0	49	0
CSc1nc(N)nc(SCC(=O)C23CC4CC(CC(C4)C2)C3)c1C#N	-	0	60	0
O=C(COC(=O)c1cccc(S(=O)(=O)N2CCc3ccccc3C2)c1)NCc1ccco1	0	0	43	-
Cc1ccc(C)c(N2CCN(CC(=O)Nc3ccc([N+](=O)[O-])cc3C(=O)Nc3ccccc3F)CC2)c1	-	0	37.6	0
COc1ccc(-c2nnc3sc(COc4ccccc4)nn23)cc1	0	0	0	-

From PubChem BioAssay
